Data from PubChem BioAssay (NCATS).
Values joined by “and” are separate entries in the source; they are usually repeats but may differ in a detail not shown here. Equal values may be shown once. Records with an inconclusive call do not appear. Where a call stands in place of a potency, no number is given. Active and inactive are the calls of the source. The call rests on the fitted dose curve; in most records, active means well fitted inhibition curve with a large enough effect; inconclusive means small, poorly fitted or top-dose-only effect; inactive means no such curve, though single readings can be large or run the other way.

target: Glutaminase kidney isoform, mitochondrial (Homo sapiens) (UniProt O94925); test: qHTS for Inhibitors of Glutaminase (GLS): LOPAC Validation (AID 624146); details: glutaminase enzyme activity inhibition; series mostly up to 46.1 µM; further: nearly all actives have a fitted effect of over 60% in size
From the text: Glutaminase (GLS) catalyzes the hydrolysis of glutamine into glutamate and ammonia. It plays a critical role in glutaminolysis, which is an important energy source for proliferating cells. It was shown that c-Myc, an oncogenic transcription factor known to regulate microRNAs and to stimulate cell proliferation, increases glutamine metabolism by stimulating the expression of GLS via direct suppression of miR23a and miR23b.
GLS is also thought to play a pathogenic role on HAD using a human HIV-1 infected macrophage system. […] GLS inhibition limits glutamate release and provides neuroprotection against HIV-1 infected macrophages.
The overall goal of this project is to identify small molecule inhibitors of GLS through quantitative high throughput screening (qHTS) of the MLSMR. A validated potent and selective inhibitor can be used as a tool molecule to further study the pharmacology of its target as well as explore its potential therapeutic application in cancer and inflammatory neurological disorders, such as HIV1-associated dementia (HAD) and multiple sclerosis.
NIH Chemical Genomics Center [NCGC]
NIH Molecular Libraries Probe Centers Network [MLPCN]
Assay Submitter (PI): Barbara S. Slusher, Johns Hopkins University
Three 3 uL of hKGA is dispensed into black well 1536-well plates in 45 mM KH2PO4 (pH 8.2), 0.02% Tween-20. Then 23 nL of compounds are added through pin tool transfer. To this, 1 uL of 1mM L-Glutamine and 1 uL of a solution of L-Glutamateoxidase, HRP, Amplex red are added. Plate is centrifuged for 25 sec before an initial fluorescence read is obtained on the ViewLux, after 30 min of RT incubation, the final read is taken on the ViewLux.
Potency means the concentration at half of the fitted maximal effect.

Chain of Glutaminase kidney isoform, mitochondrial (Homo sapiens) (O94925 whole entry, looked up, canonical isoform): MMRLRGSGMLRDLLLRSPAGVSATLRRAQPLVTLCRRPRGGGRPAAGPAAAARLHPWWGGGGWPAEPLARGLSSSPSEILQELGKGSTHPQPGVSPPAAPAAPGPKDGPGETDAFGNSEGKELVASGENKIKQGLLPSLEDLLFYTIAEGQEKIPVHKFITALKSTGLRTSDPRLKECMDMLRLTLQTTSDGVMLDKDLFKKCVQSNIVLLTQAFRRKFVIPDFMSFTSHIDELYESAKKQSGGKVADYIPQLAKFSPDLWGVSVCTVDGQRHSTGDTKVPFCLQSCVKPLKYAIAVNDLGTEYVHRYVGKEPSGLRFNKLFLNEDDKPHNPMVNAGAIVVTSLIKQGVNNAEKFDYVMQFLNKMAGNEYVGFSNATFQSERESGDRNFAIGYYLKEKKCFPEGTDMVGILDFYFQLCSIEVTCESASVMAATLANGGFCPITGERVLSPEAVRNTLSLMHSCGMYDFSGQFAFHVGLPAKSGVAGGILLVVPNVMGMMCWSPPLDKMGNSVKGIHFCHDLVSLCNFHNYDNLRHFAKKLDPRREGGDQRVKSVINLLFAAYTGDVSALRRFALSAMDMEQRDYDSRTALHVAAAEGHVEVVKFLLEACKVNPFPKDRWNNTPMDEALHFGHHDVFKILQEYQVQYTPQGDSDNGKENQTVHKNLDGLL

SMILES	Potency
Cc1nccc2c1[nH]c1ccccc12	inactive
O=C(O)Cc1cnc[nH]1	inactive
CC(=O)NCCc1c[nH]c2ccccc12	inactive
NC1CC1c1ccccc1 (stereo not given)	inactive
CCCCc1ccc(C(=O)O)nc1	inactive
O=C(O)[C@@H]1CCN1	inactive
Oc1ccc2c3c1O[C@H]1c4[nH]c5c(c4C[C@@]4(O)[C@@H](C2)N(CC2CC2)CC[C@]314)C[C@@]1(O)[C@H]2Cc3ccc(O)c4c3[C@@]1(CCN2CC1CC1)[C@H]5O4	12.6 µM (active)
CC[C@@]1(O)C(=O)OCc2c1cc1n(c2=O)Cc2cc3ccccc3nc2-1	inactive
C[C@]12N[C@H](Cc3ccccc31)c1ccccc12	inactive
CCCN(CCC)[C@@H]1CCc2ccc(O)cc2C1	inactive
CC(=O)[C@H]1CCC2C3CC[C@H]4C[C@H](O)CC[C@]4(C)C3CC[C@@]21C (stereo not given in full)	inactive
NC(N)=NOCCC(N)C(=O)O (stereo not given)	inactive
C[N+]1(C)C2CCC1CC(OC(=O)C(CO)c1ccccc1)C2 (stereo not given)	inactive
COC(=O)[C@@H](N)CCCN=C(N)N[N+](=O)[O-]	inactive
CCCN1CCC[C@H](c2cccc(O)c2)C1	inactive
NCCc1c[nH]c2ccccc12	inactive
CC(C)NC(C)Cc1ccc(I)cc1 (stereo not given)	inactive
c1ccc(CCCN2CCN(CCOC(c3ccccc3)c3ccccc3)CC2)cc1	inactive
NC(CP(=O)(O)O)C(=O)O (stereo not given)	inactive
c1ccc2sc(C3(N4CCCCC4)CCCCC3)cc2c1	inactive

SMILES	Potency
C[C@@H]1O[C@H](C[N+](C)(C)C)C[C@H]1O	inactive
CN1C2CCC1CC(OC(=O)c1cc(Cl)cc(Cl)c1)C2 (stereo not given)	inactive
C[C@@H](N)Cc1cnc[nH]1	inactive
O=C(N[C@H]1CN2CCC1CC2)c1ccc(Cl)cc1	inactive
S=C(NC1CCCCC1)N1CCC(c2cnc[nH]2)CC1	inactive
NC(=NCCC[C@H](N)C(=O)O)N[N+](=O)[O-]	inactive
NCCc1c[nH]c2ccc(O)cc12	inactive
COc1ccc2c(c[n+](C)c3c4cc5c(cc4ccc23)OCO5)c1OC	3.16 µM (active)
c1ccc(C2(c3ccccc3)CC2C2=NCCN2)cc1 (stereo not given)	inactive
NC(CCP(=O)(O)O)C(=O)O (stereo not given)	inactive
C[C@]12CCC3C(CC[C@H]4C[C@H](O)CC[C@]34C)C1CC[C@@H]2C(=O)CO (stereo not given in full)	inactive
CNCCc1ccc(O)c(O)c1	inactive
NC(=O)CN1CC(O)CC1=O (stereo not given)	inactive
C#CCOC(=O)C1=CCCN(C)C1	inactive
CS(=N)(=O)CC[C@H](N)C(=O)O (stereo not given in full)	inactive
O=C(O)CC[N+](=O)[O-]	inactive
O=C1CCCN1CC#CCN1CCCC1	inactive
CCCN1CCO[C@@H]2c3cc(O)ccc3OC[C@H]21	4.47 µM (active) and 1.41 µM (active)
CC[C@@H](C(N)=O)N1CCCC1=O	inactive
C=CCN1CC[C@]23CCCCC2[C@H]1Cc1ccc(O)cc13 (stereo not given in full)	inactive
